What all share (test): PBM binding z-score (relative to random genomic background probes); higher = stronger binding; sequences stand for … in GC…GCGATTGACAGCGTAGAATGAAGG
Assay [1] deals with FXR:RXRa (NR concentration 270 nM, RXRa partner concentration 90 nM). An outline of the steps:
(§1)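 Custom Agilent 4×180K protein-binding microarrays carried double-stranded probes. Their 34-nt variable regions held direct-repeat seeds, single-nucleotide variants, half-site ablations and random human genomic background sequences. Arrays were incubated 1 h with ligand-free nuclear receptor dimers in PBS pH 7.4, 2% milk, 0.02% Triton X-100, 1 mM DTT, 0.2 mg/mL BSA and 0.4 mg/ml salmon testes DNA. Antibodies against each partner (one per run) detected binding, and scanned fluorescence was regression-normalized. Binding z-scores use random background probes as reference.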

Assay [2] relates to LXRa:RXRa (NR concentration 270 nM, RXRa partner concentration 90 nM). An outline of the steps:
as §1

In assay [3] the test system is LXRa homodimer (NR concentration 270 nM). An outline of the steps:
as §1

Assay [4] deals with LXRb:RXRa (NR concentration 270 nM, RXRa partner concentration 90 nM). In short, it runs like this:
as §1

The subject of assay [5] is LXRb homodimer (NR concentration 270 nM). An outline of the steps:
as §1

Assay [6] deals with PPARa:RXRa (NR concentration 270 nM, RXRa partner concentration 90 nM). In short, it runs like this: as §1
The test system of assay [7] is PPARg:RXRa (NR concentration 180 nM, RXRa partner concentration 90 nM). An outline of the steps: as §1
The test system of assay [8] is PPARg:RXRa 270nM:90nM, anti-RXR (NR concentration 270 nM, RXRa partner concentration 90 nM). In short, it runs like this:
as §1

Assay [9] deals with PPARg:RXRa 30nM:10nM, anti-RXR (NR concentration 30 nM, RXRa partner concentration 10 nM). In short, it runs like this:
as §1

Assay [10] concerns PPARg:RXRa 90nM:30nM, anti-RXR (NR concentration 90 nM, RXRa partner concentration 30 nM). An outline of the steps:
as §1

Assay [11] relates to PPARg:RXRa DBDmut IVT, anti-RXR (DBD mutation: RXRa K156A/R161A, NR concentration 270 nM, RXRa partner concentration 90 nM). In short, it runs like this:
as §1

Assay [12] relates to PPARg:RXRa IVT, anti-PPARg (NR concentration 270 nM, RXRa partner concentration 90 nM). In short, it runs like this:
as §1

Assay [13] concerns PPARg DBDmut:RXRa IVT, anti-PPARg (DBD mutation: PPARg1 K132A/R137A, NR concentration 270 nM, RXRa partner concentration 90 nM). An outline of the steps: as §1
Assay [14] deals with PPARg DBDmut IVT, anti-PPARg (DBD mutation: PPARg1 K132A/R137A, NR concentration 270 nM). In short, it runs like this: as §1
The subject of assay [15] is PPARg homodimer (NR concentration 180 nM). In short, it runs like this: as §1
Assay [16] has as its system PXR:RXRa (NR concentration 270 nM, RXRa partner concentration 90 nM). In short, it runs like this:
as §1

The subject of assay [17] is PXR homodimer (NR concentration 270 nM). In short, it runs like this: as §1
The subject of assay [18] is RARa:RXR (NR concentration 270 nM, RXRa partner concentration 90 nM). In short, it runs like this: as §1
The subject of assay [19] is RARa homodimer (NR concentration 270 nM). An outline of the steps:
as §1

In assay [20] the test system is RARb:RXRa (NR concentration 270 nM, RXRa partner concentration 90 nM). In short, it runs like this: as §1

For GCTATTAGTTGCAAGGGCAACCGAATGATTCTCG, the PBM binding z-score was 0.225 in assay [1]; 0.26 in [2]; -0.0244 in assay [3]; 0.193 in assay [4]; 0.0622 in assay [5]; 0.193 in assay [6]. For the same sequence, the PBM binding z-score came out at 0.483 in assay [7]; 0.912 in assay [8]; 0.0952 in assay [9]; 0.546 in assay [10]; 0.729 in assay [11]; 0.0802 in assay [12]. Moreover, the PBM binding z-score in assay [13] was -0.249; in assay [14], -0.171; in [15], 0.499; in assay [16] it was 0.243; in assay [17], 0.11; in assay [18], -0.00266. The PBM binding z-score was -0.474 in assay [19] and 1.37 in assay [20].
Consider AATACAGGGTCACTAGGCCAGAGTTGGTACGAAT, for which the PBM binding z-score in [1] is 6.05; in [2], 4.87; in [3], 0.807; in assay [4], 3.75; in [5], 0.616; in assay [6], 5.99. Besides, the PBM binding z-score stood at 8.38 in assay [7]; 6.63 in [8]; 3.71 in assay [9]; 5.85 in assay [10]; 4.05 in assay [11]; 5.77 in [12]. Further, the PBM binding z-score in assay [13] is 1.25; in assay [14], 0.486; in assay [15] it was 2.23; in [16] it was 3.38; in [17], 0.712; in assay [18], 4.44. Moreover, the figures for the PBM binding z-score in assay [19] and in assay [20] were 0.618 and 4.29, respectively.
As to TCAGATAGGTAAAAGGTGAAAGTCGGTGTGGTAA, the PBM binding z-score was 2.12 in assay [1]; 1.87 in [2]; 0.408 in assay [3]; 2.01 in [4]; 0.00585 in assay [5]; 4.67 in assay [6]. The PBM binding z-score is 6.03 in [7]; 6.8 in [8]; 6.55 in assay [9]; 7.29 in assay [10]; 3.61 in assay [11]; 3.39 in [12]. In addition, the PBM binding z-score turned out to be 0.424 in [13]; 0.558 in [14]; 1.78 in [15]; 1.84 in assay [16]; 0.95 in assay [17]; 2.63 in [18]. Besides, the PBM binding z-score in [19] was 1.51; in assay [20], 2.02.
With CCTACTGGGCCATAAAGGTCATTGATGCCGATAA, the PBM binding z-score in [1] is 3.55; in [2] it was 4.42; in [3], 3.57; in [4] it was 4.21; in assay [5] it was 0.574; in [6], 4.79. Besides, the PBM binding z-score in assay [7] worked out at 4.32; in assay [8], 4.68; in assay [9], 2.1; in assay [10] it was 4.45; in assay [11], 3.2; in assay [12] it was 4.78. In addition, the PBM binding z-score in assay [13] is -0.0892; in assay [14], 0.0735; in [15], 1.94; in assay [16], 4.87; in assay [17] it was 2.7; in assay [18] it was 4.9. In addition, the PBM binding z-score in [19] turned out to be 0.376; in assay [20], 3.89.
As to CCTGCTAGGTCATGGTCTGCTAATCTACAGTATG, the PBM binding z-score in [1] is 3.19; in [2] it was 2.35; in assay [3], 0.138; in assay [4], 1.97; in [5], -0.218; in assay [6] it was 3.4. For the same sequence, the PBM binding z-score in assay [7] is 2.18; in assay [8] it was 3.48; in assay [9] it was 1.08; in assay [10] it was 2.49; in assay [11] it was 4.68; in [12] it was 3.6. Moreover, the PBM binding z-score in assay [13] was 0.818; in [14], -0.517; in assay [15], 0.597; in assay [16], 1.33; in [17], -0.00693; in assay [18], 2.22. Also, the values for the PBM binding z-score in [19] and in assay [20] were -0.00634 and 3.87, respectively.
For the sequence TCTTGTAGATCAGCAGGAGGTTAAGAAAGATCGA, the PBM binding z-score in [1] was -0.201; in assay [2] it was 0.985; in assay [3], -0.411; in assay [4], 0.538; in assay [5] it was -0.736; in [6], 1.03. In addition, the PBM binding z-score in [7] is -0.21; in [8], 1.36; in [9], 2.16; in [10], 1.74; in [11], 1.2; in assay [12], 0.727. Further, the PBM binding z-score in assay [13] was 0.985; in assay [14], 0.0884; in assay [15], -0.244; in assay [16], 0.907; in assay [17], -0.404; in assay [18] it was 0.574. Besides, the values for the PBM binding z-score in assay [19] and in [20] were -0.978 and 0.468, respectively.
As to TGAATGAGGTTATTAGATCAGGGAACGTTGCAAA, the PBM binding z-score in assay [1] amounted to 1.98; in assay [2], 1.62; in [3], 0.0291; in assay [4], 1.3; in assay [5], 0.0407; in assay [6], 3.09. Also, the PBM binding z-score turned out to be 2.46 in assay [7]; 2.61 in [8]; 0.886 in assay [9]; 1.65 in assay [10]; 2.05 in assay [11]; 2.98 in assay [12]. In addition, the PBM binding z-score in assay [13] was 1.48; in assay [14] it was 0.859; in assay [15] it was 0.948; in assay [16], 0.902; in [17], 0.241; in [18], 1.43. The PBM binding z-score is 0.496 in [19] and 1.24 in assay [20].

The values above are taken from the supplement of paper PMC6555819.
